Measurements reported in PubChem BioAssay (Tox21).
Several values for one entry are separate records, joined by “and”; a condition that tells them apart may be missing. Equal entries are not always repeated. Results filed as inconclusive are left out. Entries that show only a call come without a potency. More than one record can exist for a structure, and the calls need not agree. Activity calls are given as the source filed them. Calls follow the shape of the full dose curve.

Legend:
[1] = target: Acetylcholinesterase (Homo sapiens) (UniProt P22303); test: Acetylcholinesterase (AChE) small molecule antagonists: colormetric cell-based qHTS assay (AID 1347395); also: nearly all actives have a fitted effect of over 30% in size; also: potency is read from the fitted curve at half-maximal effect
Sequence of Acetylcholinesterase (Homo sapiens) (P22303 whole entry, looked up): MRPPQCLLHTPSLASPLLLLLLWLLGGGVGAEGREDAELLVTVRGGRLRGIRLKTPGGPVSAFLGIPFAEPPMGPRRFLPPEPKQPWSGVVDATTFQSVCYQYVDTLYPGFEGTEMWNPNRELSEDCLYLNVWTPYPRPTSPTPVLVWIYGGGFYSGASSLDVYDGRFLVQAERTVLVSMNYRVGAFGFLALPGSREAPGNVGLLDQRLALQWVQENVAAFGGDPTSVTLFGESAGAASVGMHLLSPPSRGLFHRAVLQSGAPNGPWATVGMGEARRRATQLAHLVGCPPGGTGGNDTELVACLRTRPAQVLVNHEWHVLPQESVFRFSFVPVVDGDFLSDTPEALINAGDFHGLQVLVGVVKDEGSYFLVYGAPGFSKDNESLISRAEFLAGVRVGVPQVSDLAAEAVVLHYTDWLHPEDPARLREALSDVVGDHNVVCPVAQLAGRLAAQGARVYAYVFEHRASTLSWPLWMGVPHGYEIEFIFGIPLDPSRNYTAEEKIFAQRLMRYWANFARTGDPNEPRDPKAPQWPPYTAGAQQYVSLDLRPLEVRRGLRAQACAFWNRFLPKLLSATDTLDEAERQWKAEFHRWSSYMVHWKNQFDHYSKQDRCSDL
Procedure, shortened: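 Quantitative HTS in attached SH-SY5Y cells: 30 min compound exposure, then 90 min with acetylthiocholine and DTNB at 37 C; colour from thiocholine reports AChE activity.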

[2] = target: Acetylcholinesterase (Homo sapiens) (UniProt P22303); test: Acetylcholinesterase (AChE) small molecule antagonists: enzyme-based qHTS assay (AID 1347397); details: Potency: AChE enzyme activity inhibition; outcome: AChE enzyme activity inhibition; also: nearly all actives have a fitted effect of over 55% in size; also: potency is read from the fitted curve at half-maximal effect
Procedure, shortened: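 Enzyme inhibition was scored from DTNB-detected thiocholine formed by recombinant human AChE acting on acetylthiocholine. The 30 min compound preincubation and 10 min substrate reaction were both run at room temperature, with DMSO as vehicle control.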

[3] = target: Acetylcholinesterase (Homo sapiens) (UniProt P22303); test: Acetylcholinesterase (AChE) small molecule antagonists: fluorescence cell-based qHTS assay (AID 1347398); details: Potency: AChE activity; outcome: AChE activity; also: nearly all actives have a fitted effect of over 50% in size; also: potency is read from the fitted curve at half-maximal effect
Procedure, shortened: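 Endogenous acetylcholinesterase of SH-SY5Y neuroblastoma cells is measured in situ. After overnight attachment and 30 min compound exposure, cells receive acetylthiocholine and Thiolite Green; fluorescence is read after 40 min at room temperature.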

[4] = target: Acetylcholinesterase (Homo sapiens) (UniProt P22303); test: Acetylcholinesterase (AChE) small molecule antagonists: enzyme-based qHTS assay with human liver microsomes (AID 1347399); details: Potency: qHTS inhibition; outcome: qHTS inhibition; also: nearly all actives have a fitted effect of over 60% in size
Procedure, shortened: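 Recombinant human AChE (50 mU/mL in the enzyme mix) and human liver microsomes (0.25 mg/mL final) were preincubated with compound and NADPH (0.25 mg/mL final) for 30 min at 37 C. Acetylthiocholine/DTNB was then added; thiocholine was read colorimetrically after 10 min at room temperature.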

SMILES | Potency [1] | Potency [2] | Potency [3] | Potency [4] | activity, negative = inhibition [1] | activity change, negative = inhibition [2] | activity change, negative = inhibition [3] | activity change, negative = inhibition [4]
C=C[C@](C)(O)CC[C@@H]1[C@@]2(C)CCCC(C)(C)[C@@H]2CC[C@@]1(C)O | inactive | inactive | inactive | inactive | – | – | – | –
O=C(C(=O)c1ccc(Br)cc1)c1ccc(Br)cc1 | – | – | – | – | 1.28% [at 23.6 µM] (inactive) | 1.82% [at 23.6 µM] (inactive) | -2.19% [at 23.8 µM] (inactive) | -3.65% [at 23.6 µM] (inactive)
CCCCCCCCCCCCCCCCO | inactive | inactive | inactive | inactive | – | – | – | –
O=C(O)O | – | – | – | – | -0.194% [at 10.5 µM] (inactive) | 0.136% [at 10.5 µM] (inactive) | 2.47% [at 10.5 µM] (inactive) | -6.48% [at 10.5 µM] (inactive)
Cc1cc(O)c(Cl)cc1C | inactive | inactive | inactive | inactive | – | – | – | –
Cc1ccccc1Cl | inactive | inactive | inactive | inactive | – | – | – | –
CN(C)CCCNCCCN(C)C | inactive | inactive | inactive | inactive | – | – | – | –
C/C=C/C(=O)O | inactive | inactive | inactive | inactive | – | – | – | –
CCCC(=O)c1ccccc1 | inactive | inactive | inactive | inactive | – | – | – | –
Cn1sccc1=O | inactive and 71 µM (active) | inactive | inactive | inactive | – | – | – | –
CC(=O)Nc1ccc(N)cc1 | inactive | inactive | inactive | inactive | – | – | – | –
COc1ccc2nc(N)sc2c1 | inactive | inactive | inactive | inactive | – | – | – | –
CCCCC(CC)CN1C(=O)C2C3C=CC(C3)C2C1=O (stereo not given) | inactive | inactive | inactive | inactive | – | – | – | –
CCOC(=O)N1CCC(n2c(=O)[nH]c3cc(Cl)ccc32)CC1 | inactive | inactive | inactive | inactive | – | – | – | –
O=c1cc(-c2ccc(O)cc2)oc2cc(O)cc(O)c12 | inactive | inactive | inactive | inactive | – | – | – | –
C=CCS(=O)(=O)O | inactive | inactive | inactive | inactive | – | – | – | –
CC[C@H](C)[C@@H](C(=O)O)n1sc2ccccc2c1=O | inactive | inactive | inactive | inactive | – | – | – | –
C=C(C)C(=O)OCC(C)O (stereo not given) | inactive | inactive | inactive | inactive | – | – | – | –
CC(C)c1nc(CN(C)C(=O)N[C@H](C(=O)N[C@@H](Cc2ccccc2)C[C@H](O)[C@H](Cc2ccccc2)NC(=O)OCc2cncs2)C(C)C)cs1 | inactive | inactive | inactive | inactive | – | – | – | –
CCCCC(CC)C(=O)OCCOCCOCCOCCOC(=O)C(CC)CCCC (stereo not given) | inactive | inactive | inactive | inactive | – | – | – | –

SMILES | Potency [1] | Potency [2] | Potency [3] | Potency [4] | activity, negative = inhibition [1] | activity change, negative = inhibition [2] | activity change, negative = inhibition [3] | activity change, negative = inhibition [4]
CCCCCCC1CCCC(=O)O1 (stereo not given) | inactive | inactive | inactive | inactive | – | – | – | –
CCC(C(=O)OCCN(CC)CC)c1ccccc1 (stereo not given) | inactive | inactive | inactive | inactive | – | – | – | –
O=S(=O)(O)c1ccc(O)cc1 | inactive | inactive | inactive | inactive | – | – | – | –
O=C(CCNNC(=O)c1ccncc1)NCc1ccccc1 | inactive | inactive | inactive | inactive | – | – | – | –
CCCCC=O | inactive | inactive | inactive | inactive | – | – | – | –
CC1=C2[C@@H]([C@H](C)CC[C@H]2/C=C(\C)C(=O)O)[C@H](O)C1 | inactive | inactive | inactive | inactive | – | – | – | –
CC(C)(C)NC(=O)[C@H]1CC[C@H]2[C@@H]3CC[C@H]4NC(=O)C=C[C@]4(C)[C@H]3CC[C@]12C | inactive | inactive | inactive | inactive | – | – | – | –
CCCCCCCCCCCCCC[N+](C)(C)C | inactive | 30.6 µM (active) and 70.9 µM (active) and inactive | 61.1 µM (active) and 39.9 µM (active) | inactive | – | – | – | –
NS(=O)(=O)c1cc(C(=O)O)cc(N2CCCC2)c1Oc1ccccc1 | inactive | inactive | inactive | inactive | – | – | – | –
Cc1c(Cn2ccnc2)c2ccccc2n1CCC(=O)O | inactive | inactive | inactive | inactive | – | – | – | –
CC(=O)c1ccccc1 | inactive | inactive | inactive | inactive | – | – | – | –
C[N+](C)(C)CC(O)CCl (stereo not given) | inactive | inactive | inactive | inactive | – | – | – | –
O=C(NCCCN1CCOCC1)c1ccc(Cl)cc1 | inactive | inactive | inactive | inactive | – | – | – | –
OC1CCCCC1 | inactive | inactive | inactive | inactive | – | – | – | –
C=C1[C@H]2CC[C@@H]3[C@H]2C(C)(C)CCC[C@]13C | inactive | inactive | inactive | inactive | – | – | – | –
CCCCN(CCO)CCO | inactive | inactive | inactive | inactive | – | – | – | –
CCCCCCCCCCCCOC(=O)c1cc(O)c(O)c(O)c1 | inactive | 35.4 µM (active) and 39.9 µM (active) | inactive | inactive | – | – | – | –
O=C1C=CC(=O)N1c1ccccc1 | inactive | inactive | 35.6 µM (active) | inactive | – | – | – | –
Cn1ccnc1 | inactive | inactive | inactive | inactive | – | – | – | –
COc1cccc(N(C)C(=S)Oc2ccc3c(c2)CCCC3)n1 | inactive | inactive | inactive | inactive | – | – | – | –

SMILES | Potency [1] | Potency [2] | Potency [3] | Potency [4] | activity, negative = inhibition [1] | activity change, negative = inhibition [2] | activity change, negative = inhibition [3] | activity change, negative = inhibition [4]
CCOC(=O)c1ccc(I)cc1 | inactive | inactive | inactive | inactive | – | – | – | –
CC(=O)OC/C=C/c1ccccc1 | inactive | inactive | inactive | inactive | – | – | – | –
OC1C(O)C(O)C(O)C(O)C1O (stereo not given) | inactive | inactive | inactive | inactive | – | – | – | –
CCOC(=O)c1ccc(O)cc1 | inactive | inactive | inactive | inactive | – | – | – | –
CCc1c(C(=O)O)c(=O)cnn1-c1ccc(Cl)cc1 | inactive | inactive | inactive | inactive | – | – | – | –
CCCCC(CC)COC(C)=O (stereo not given) | inactive | inactive | inactive | inactive | – | – | – | –
O=C(NCC1CN(c2ccc(N3CCOCC3=O)cc2)C(=O)O1)c1ccc(Cl)s1 (stereo not given) | inactive | inactive | inactive | inactive | – | – | – | –
Nc1nc2ccc([N+](=O)[O-])cc2s1 | inactive | inactive | inactive | inactive | – | – | – | –
CCCCOC(=O)[C@H](C)O | inactive | inactive | inactive | inactive | – | – | – | –
O=C=Nc1cccc(C(F)(F)F)c1 | inactive | inactive | inactive | inactive | – | – | – | –
CCOC(=O)CCC(C)=O | inactive | inactive | inactive | inactive | – | – | – | –
CCOC(=O)c1cccnc1 | inactive | inactive | inactive | inactive | – | – | – | –
CC/C=C\CC/C=C/C(OCC)OCC | inactive | inactive | inactive | inactive | – | – | – | –
CCCCc1nc(Cl)c(CO)n1Cc1ccc(-c2ccccc2-c2nn[nH]n2)cc1 | inactive | inactive | inactive | inactive | – | – | – | –
O=[N+]([O-])c1ccc(NCCO)c(OCCO)c1 | inactive | inactive | inactive | inactive | – | – | – | –
CCCC/C=C\CCCCCCCCCC=O | inactive | inactive | inactive | inactive | – | – | – | –
C/C(Cl)=C/CCl | inactive | inactive | inactive | inactive | – | – | – | –
CCCCCC/C=C/CCCCCCCC(=O)O | inactive | inactive | inactive | inactive | – | – | – | –
NNC(=O)CP(=O)(c1ccccc1)c1ccccc1 | inactive | inactive | inactive | inactive | – | – | – | –
CCCCCCCCCCCCCCC(=O)NC(CO)CCCCCCCCCCCCCC (stereo not given) | inactive | inactive | inactive | inactive | – | – | – | –
